This note sets out measurements from the supplement of paper PMC13380429.

Assay [1] concerns Vero E6 infected with SARS-CoV-2. As to the kind of experiment: morphology score (similarity to uninfected cells); higher = more like uninfected cells. As to conditions: 24 h.
Assay [2] has the same test system. As to the kind of experiment: SARS-CoV-2 infection rate relative to infected DMSO; higher = more infection, active = 60 or less. The conditions noted are these: 24 h.

In turn, `O=C1OCCN1/N=C/c1ccc([N+](=O)[O-])o1` [furazolidone] (10 µM) yielded a morphology score in assay [1] of 0.0225. Also, the SARS-CoV-2 infection rate in assay [2] is 102% (inactive).

Turning to `CC(=O)C1=C(O)[C@@H]2[C@H]3c4c[nH]c5cccc(c45)C[C@H]3C(C)(C)N2C1=O` [cyclopiazonic-acid] (0.833333 µM), the morphology score in assay [1] is 0.361. The SARS-CoV-2 infection rate in assay [2] is 76.5% (inactive).

In assay [1], `CCC(CC)O[C@@H]1C=C(C(=O)O)C[C@H](N)[C@H]1NC(C)=O` [oseltamivir-carboxylate] (10 µM) yielded a morphology score of -0.0548. For the same compound, the SARS-CoV-2 infection rate in assay [2] was 102% (inactive).

`FC(F)(F)c1ccc(N2CCNCC2)nc1Cl` (10 µM) came in with a morphology score in assay [1] of 0.273. Also, the SARS-CoV-2 infection rate in assay [2] was 89.5% (inactive).

Compound `FC(F)(F)c1cc(CO[C@H]2CCCN[C@H]2c2ccccc2)cc(C(F)(F)F)c1` (10 µM) returned a morphology score in assay [1] of 0.777. Further, in assay [2], the SARS-CoV-2 infection rate is 16% (active).

Consider `COc1cc2c(cc1OC)-c1cc3ccc(OC)c(OC)c3c[n+]1CC2` [palmatine-chloride] (10 µM), for which, in assay [1], the morphology score stood at 0.189. Further, in assay [2], the SARS-CoV-2 infection rate is 92% (inactive).

`N#Cc1ccncn1` [4-pyrimidinecarbonitrile] (10 µM) gave a morphology score in assay [1] of 0.0783. Also, the SARS-CoV-2 infection rate in assay [2] was 97% (inactive).

With `CC(C)Oc1ccc(Cc2ccc(NC3=NCCN3)cc2)cc1` (10 µM), in assay [1], the morphology score worked out at 0.0823. Moreover, the SARS-CoV-2 infection rate in assay [2] was 100% (inactive).

In assay [1], `Cn1cccc1/C=C1\C(=O)NC(=O)c2ccccc21` (0.833333 µM) gave a morphology score of 0.0943. The SARS-CoV-2 infection rate in assay [2] was 100% (inactive).

Consider `N[C@@H](Cc1c[nH]c2ccccc12)C(=O)O` [tryptophan] (10 µM), for which the morphology score in assay [1] is -0.124. Further, the SARS-CoV-2 infection rate in assay [2] is 100% (inactive).

`[O-][n+]1ccccc1[S-].[O-][n+]1ccccc1[S-].[Zn+2]` [pyrithione-zinc] (10 µM) registered a morphology score in assay [1] of 0.0399. For the same compound, the SARS-CoV-2 infection rate in assay [2] is 91.5% (inactive).

In assay [1], `CC(c1cc2ccccc2s1)N(O)C(N)=O` (stereo not drawn) [zileuton] (10 µM) returned a morphology score of 0.0704. Further, the SARS-CoV-2 infection rate in assay [2] was 98.5% (inactive).

In the case of `CCOc1cc(C(=O)N2CCC(N3CCN(C)CC3)CC2)ccc1Nc1ncc2c(n1)N(C1CCCC1)c1ccccc1C(=O)N2C` (10 µM), the morphology score in assay [1] is -0.264. The SARS-CoV-2 infection rate in assay [2] was 122% (inactive).

In assay [1], `CC(=O)c1cc([N+](=O)[O-])c(Sc2ccc(F)cc2F)s1` (10 µM) returned a morphology score of 0.534. In addition, in assay [2], the SARS-CoV-2 infection rate is 38.5% (active).

For the compound `NC1(Cc2ccc(Cl)cc2)CCN(c2ncnc3[nH]ccc23)CC1` (0.833333 µM), the morphology score in assay [1] was 0.535. In addition, the SARS-CoV-2 infection rate in assay [2] was 99.5% (inactive).

`Cc1nc2ccc(Oc3ccc(F)cc3)cc2c(=O)n1C[C@H]1CCCN(C(C)C)C1` (10 µM) yielded a morphology score in assay [1] of 0.295. Further, the SARS-CoV-2 infection rate in assay [2] is 76% (inactive).

Take `Clc1ccc(CCCOCCCN2CCCCC2)cc1` [pitolisant] (10 µM): in assay [1], the morphology score was found to be 0.243. Moreover, in assay [2], the SARS-CoV-2 infection rate was 81% (inactive).

For the compound `CNC(=O)c1c(I)c(C(=O)NCC(=O)Nc2c(I)c(C(=O)O)c(I)c(C(=O)NCCO)c2I)c(I)c(N(C)C(C)=O)c1I` [ioxaglic-acid] (10 µM), the morphology score in assay [1] is 0.0564. The SARS-CoV-2 infection rate in assay [2] is 104% (inactive).

As to `COc1ccn2ncc(-c3nc4[nH]nc(NC(=O)c5ccc(F)cc5)c4cc3F)c2c1` (10 µM), the morphology score in assay [1] was 0.00883. In addition, in assay [2], the SARS-CoV-2 infection rate was 111% (inactive).

On to `c1ccc(Cn2c(-c3ccc(OC[C@H](C4CCNCC4)n4c(-c5ccccc5)nc5ccccc54)cc3)nc3ccccc32)cc1` [deltarasin] (0.833333 µM), for which, in assay [1], the morphology score is 0.147. Further, the SARS-CoV-2 infection rate in assay [2] was 96% (inactive).

The compound `CCCCOc1cc(CC2CNC(=O)N2)ccc1OC` (stereo not drawn) (10 µM) gave a morphology score in assay [1] of 0.429. Also, the SARS-CoV-2 infection rate in assay [2] was 86% (inactive).

With `CCCCCCN(CCCCCC)C(=O)Cc1c(-c2ccc(F)cc2)[nH]c2ccccc12` (10 µM), the morphology score in assay [1] was -0.0301. In assay [2], the SARS-CoV-2 infection rate was 106% (inactive).

With `COC1=C(OC)C(=O)C(CCCCCCCCCCO)=C(C)C1=O` [idebenone] (10 µM), the morphology score in assay [1] is -0.0056. The SARS-CoV-2 infection rate in assay [2] is 92.5% (inactive).

Compound `NCCCCCC(=O)O` [aminocaproic-acid] (10 µM) displayed a morphology score in assay [1] of 0.136. The SARS-CoV-2 infection rate in assay [2] is 89.5% (inactive).

As for `C=C[C@H]1CN2CC[C@H]1C[C@@H]2[C@@H](O)c1ccnc2ccc(OC)cc12` [quinidine] (10 µM), the morphology score in assay [1] is 0.155. The SARS-CoV-2 infection rate in assay [2] is 108% (inactive).

Compound `O=C1[C@H](Cc2ccc(O)cc2)N2C(=O)CCN(C(=O)NCc3ccccc3)[C@H]2CN1Cc1cccc2ccccc12` (10 µM) registered a morphology score in assay [1] of 0.0761. Also, in assay [2], the SARS-CoV-2 infection rate was 93% (inactive).

Compound `O=C(NNC(=O)c1ccc(CNS(=O)(=O)c2ccc(F)c(Cl)c2)cc1)c1ccccc1` (10 µM) showed a morphology score in assay [1] of -0.0845. The SARS-CoV-2 infection rate in assay [2] is 114% (inactive).

As for `CN1CCCN(C(c2ccccc2)c2ccc(Cl)cc2)CC1` (stereo not drawn) [homochlorcyclizine] (10 µM), in assay [1], the morphology score is 0.29. Also, the SARS-CoV-2 infection rate in assay [2] is 59.5% (active).

Take `COC(=O)[C@H](Cc1cccc(C(=N)N)c1)[C@@H](C)NC(=O)c1ccc(-c2cc[n+]([O-])cc2)cc1` [otamixaban] (10 µM): the morphology score in assay [1] is -0.0764. In assay [2], the SARS-CoV-2 infection rate was 100% (inactive).

Consider `NC(=O)[C@@H]1CC[C@@H]2CN1C(=O)N2OS(=O)(=O)O` [avibactam] (10 µM), for which the morphology score in assay [1] came out at 0.0638. The SARS-CoV-2 infection rate in assay [2] was 108% (inactive).

Turning to `CC(=O)NCCCS(=O)(=O)O` [acamprosate] (10 µM), the morphology score in assay [1] stood at 0.0831. Besides, the SARS-CoV-2 infection rate in assay [2] was 102% (inactive).

Compound `CCCCCCCCCCCCCCCC[n+]1ccn(Cc2ccccc2)c1C` (0.833333 µM) displayed a morphology score in assay [1] of 0.0516. Also, the SARS-CoV-2 infection rate in assay [2] was 104% (inactive).

In assay [1], `O=S(=O)(c1ccccc1)c1cnc2c(N3CCNCC3)cccc2c1` (10 µM) displayed a morphology score of -0.0691. Also, the SARS-CoV-2 infection rate in assay [2] is 106% (inactive).

Compound `CC(C)(C)[C@]1(O)CC2OC(=O)CC23C(=O)OC2OC(=O)[C@H](O)C231` (stereo partly drawn) [bilobalide] (10 µM) returned a morphology score in assay [1] of 0.0342. The SARS-CoV-2 infection rate in assay [2] was 110% (inactive).

With `Cc1c(C(=O)NC2CCCCC2)sc2nc3ccc(N)cc3n12` (10 µM), the morphology score in assay [1] is 0.0842. In addition, in assay [2], the SARS-CoV-2 infection rate is 105% (inactive).

As for `C=CC(=O)Nc1cccc(Nc2nc(Nc3ccc(NC4CN(CCF)C4)cc3OC)ncc2C(F)(F)F)c1` (0.833333 µM), the morphology score in assay [1] is -0.356. Also, the SARS-CoV-2 infection rate in assay [2] is 118% (inactive).

Compound `CNCC(=O)O` [sarcosine] (10 µM) displayed a morphology score in assay [1] of 0.0271. Besides, in assay [2], the SARS-CoV-2 infection rate is 108% (inactive).

For `CCC1(CC)C(=O)C=CNC1=O` [pyrithyldione] (10 µM), the morphology score in assay [1] is -0.0471. Further, in assay [2], the SARS-CoV-2 infection rate was 107% (inactive).

The compound `CC(C)(S)C(=O)N[C@@H](CS)C(=O)O` [bucillamine] (10 µM) registered a morphology score in assay [1] of -0.0447. Further, the SARS-CoV-2 infection rate in assay [2] is 107% (inactive).

In assay [1], `O=c1cc(-c2ccccc2)oc2cc(O)cc(O)c12` [chrysin] (10 µM) registered a morphology score of 0.175. The SARS-CoV-2 infection rate in assay [2] is 104% (inactive).

Compound `CC/C(=C(/c1ccc(OCCN(C)C)cc1)c1cccc(O)c1)c1ccccc1` [droloxifene] (10 µM) returned a morphology score in assay [1] of 0.73. The SARS-CoV-2 infection rate in assay [2] is 24% (active).

On to `COCCOC(=O)C1=C(C)NC(C)=C(C(=O)OC/C=C/c2ccccc2)C1c1cccc([N+](=O)[O-])c1` (stereo not drawn) [cilnidipine] (10 µM), for which the morphology score in assay [1] was found to be 0.171. Also, the SARS-CoV-2 infection rate in assay [2] is 95% (inactive).

In assay [1], `C=CC1=C(C(=O)O)N2C(=O)[C@@H](NC(=O)/C(=N\O)c3csc(N)n3)[C@H]2SC1` [cefdinir] (10 µM) gave a morphology score of -0.118. Besides, in assay [2], the SARS-CoV-2 infection rate is 107% (inactive).

In turn, `FC(F)(F)c1cc(NC(=S)Nc2ccc(Br)cc2-c2nnn[nH]2)cc(C(F)(F)F)c1` (10 µM) displayed a morphology score in assay [1] of 0.0928. Further, the SARS-CoV-2 infection rate in assay [2] was 98% (inactive).

The compound `CC(C)(C)NC(=O)N[C@H](C(=O)N1C[C@H]2[C@@H]([C@H]1C(=O)NC(CC1CCC1)C(=O)C(N)=O)C2(C)C)C(C)(C)C` (stereo partly drawn) [Boceprevir] (10 µM) yielded a morphology score in assay [1] of 0.133. Also, the SARS-CoV-2 infection rate in assay [2] was 100% (inactive).

`O=c1c(-c2ccc(O)cc2)coc2c([C@@H]3O[C@H](CO)[C@@H](O)[C@H](O)[C@H]3O)c(O)ccc12` [puerarin] (10 µM) had a morphology score in assay [1] of 0.0648. Further, the SARS-CoV-2 infection rate in assay [2] was 98.5% (inactive).

`CC(=N)NCc1cccc(CN)c1` (10 µM): the morphology score in assay [1] is -0.0209. In assay [2], the SARS-CoV-2 infection rate is 107% (inactive).

For `CC(C(=O)O)c1ccc(N2Cc3ccccc3C2=O)cc1` (stereo not drawn) [indoprofen] (10 µM), the morphology score in assay [1] is -0.106. Further, the SARS-CoV-2 infection rate in assay [2] was 110% (inactive).

On to `CS(=O)(=O)Nc1ccc(Cc2noc(-c3ccc4[nH]cc(CCN)c4c3)n2)cc1` (10 µM), for which, in assay [1], the morphology score came to 0.141. For the same compound, in assay [2], the SARS-CoV-2 infection rate is 103% (inactive).
